Beta apoptosis – blocks beta cell apoptosis. INS-1E cytokine-induced death, ATP luminescence, 48 h; percent of positive-control rescue, neutral wells zero. protection from apoptosis, % (test concentration not listed). actives 0.8% (n = 300,000). AID 435005;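 active = Every replicate reaches about 75%, or at least half do and their mean reaches it too, limit read from the data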;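 note: 0% = cytokine-treated negative control wells and 100% = positive control rescue; higher means more ATP so stronger rescue from cytokine killing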
697 NFkB inh – lowers PMA/ionomycin-induced NF-kB signal in 697 B cells. 697 B-cell NF-kB luciferase reporter, 16 h. inhibition, % at 4 µM. actives 0.33% (n = 330,000). AID 435022; in the data active = inhibition above about 35%
Jurkat NFkB inh – lowers PMA/ionomycin-induced NF-kB signal in Jurkat cells; PMA/ionomycin-induced NF-kB luciferase reporter, luminescence; inhibition, % at 4 µM; actives 0.53% (n = 330,000); AID 435003; in the data active = inhibition above about 50%
Gli-Sufu block – antagonists of Gli-Sufu signaling; Sufu-KO-LIGHT fibroblasts, Gli luciferase reporter luminescence; inhibition, % at 5 µM; actives 0.74% (n = 340,000); AID 588413;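 active = inhibition above about 55%, limit read from the data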;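 note: 0% = DMSO-treated cells and 100% = wells with medium but no cells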
An asterisk follows results filed as active; · = not tested or not shown. Shown are actives, neighbours in structure and some others; about 1.8% of the full set was active somewhere.

SMILES	Beta apoptosis	697 NFkB inh	Jurkat NFkB inh	Gli-Sufu block
COc1ccc(C(=O)Nc2ccccc2C(N)=O)cc1	7	-48	-87	-52
CN(C)S(=O)(=O)c1ccc(C(=O)Nc2ccccc2[N+](=O)[O-])cc1	·	16	5	-4
COc1ccc(S(=O)(=O)Nc2cc(SCC(=O)O)c(O)c3ccccc23)cc1	94*	8	11	23
O=C(NCCc1ccccc1)C(c1cccs1)N(C(=O)CCl)c1ccc(Cl)cc1 (configuration not stated)	18	27	48	95*
Cc1cc(C)nc(SCC(=O)c2ccc(F)cc2)n1	-9	-62	-62	-1
O=C(NCc1cccnc1)c1ccc(NC(=O)c2ccc(Br)cc2)cc1	140*	1	9	23
Cc1cccc(NC(=S)N/N=C/c2ccc([N+](=O)[O-])s2)c1	103*	1	-20	2
NC(=S)N/N=C/c1ccccc1O	92*	-7	0	-4
Cc1ccc(N2CN(Cc3cccnc3)CNC2=S)cc1	-3	-4	-11	15
COc1cc([N+](=O)[O-])ccc1NC(=O)Nc1cnccn1	1	-11	31	-1
CCOc1cc(OCC)nc(S(C)(=O)=O)n1	-7	-19	15	7
CC(=O)c1c(C)[nH]c(C(=O)COc2cc(C)ccc2C(C)C)c1C	103*	-8	35	-5
CCn1c(=O)c(C(=O)Nc2nc3ccccc3[nH]2)c(O)c2ccccc21	118*	10	13	-18
Cc1cccc(OCCC(=O)Nc2nnc(C)s2)c1	-4	-1	2	4
Cc1ccc2nc(-c3ccc(NC(=O)CSc4nc(N)cc(=O)[nH]4)cc3)sc2c1	-2	-177	-121	-85
CCOc1ccc(N=Cc2c(C)[nH]n(-c3nc4ccccc4[nH]3)c2=O)cc1	114*	10	2	16
CC1CN(CCc2ccccc2)c2nc3c(c(=O)[nH]c(=O)n3C)n2C1 (configuration not stated)	0	8	17	10
COc1ccc(-c2nc(NC(=O)c3cc(C(C)(C)C)nn3C)sc2C)cc1	85*	9	21	14
CC(=O)C1=C(C)NC(SCC(=O)c2cc(Cl)ccc2Cl)=C(C#N)C1c1ccco1 (configuration not stated)	·	-21	12	69*
COc1ccc(Cc2nc3ccc(C(=O)NCc4cc(C)no4)cc3o2)cc1	0	-86	-52	-40
CN(c1nc2ccccc2[nH]c1=O)C1CCCCC1	22	-13	0	57*
CN1CCN(C2Cc3cc(Cl)ccc3Sc3cc(F)ccc32)CC1 (configuration not stated)	·	-2	-8	10
CCN1CCN(Cc2ccc(NC(=O)c3cc(NC(=O)c4cncc(-c5ccc(C#N)cc5)c4)cc(OC)c3)cc2C(F)(F)F)CC1	87*	22	-7	10
COc1cccc2cc(C(=O)OCC(=O)N3CC(C)OC(C)C3)c(=O)oc12 (configuration not stated)	0	-20	-24	-11
NNc1nc(-c2ccccc2)cc(-c2ccccc2O)n1	79*	30	-9	-3
SMILES	Beta apoptosis	697 NFkB inh	Jurkat NFkB inh	Gli-Sufu block
CCOC(=O)c1c(C)[nH]c(C)c1C(=O)CSc1nc2ccccc2c(=O)n1-c1ccc(CC)cc1	110*	5	-4	37
CCOc1ccccc1N1CCN(Cc2ccc(OC)c(OC)c2OC)CC1	-1	14	12	7
Cc1ccccc1Oc1cc(-n2ncc(Cl)c(Cl)c2=O)ncn1	99*	·	·	42
NC(=S)NN=Cc1nccc2ccccc12	·	·	·	65*
COc1ccc(OCc2n(CC(=O)OC3CC(C)CCC3C(C)C)c3ccccc3[n+]2C)cc1 (configuration not stated)	100*	-44	13	24
CCc1ccc(NC(=O)NCc2ccccn2)cc1	-8	-62	-20	-12
Cc1c(C)c2ccc(OCC(=O)NC3CCN(Cc4ccccc4)CC3)c(C)c2oc1=O	2	17	13	-18
CN(C)CCN1C(=O)c2cccc3cc([N+](=O)[O-])cc(c23)C1=O	·	·	·	69*
O=C(NCC1COc2ccccc2O1)c1cccc(S(=O)(=O)NCc2ccccc2)c1 (configuration not stated)	105*	-9	4	1
O=C(c1cc(COc2cccc(C(F)(F)F)c2)on1)N1C[C@H]2CC[C@H]1C2	-1	-44	-59	-3
Cc1c(Cl)cccc1NC(=S)N1CCN(Cc2ccc3c(c2)OCO3)CC1	-6	8	13	14
FC(F)(F)c1ccccc1NC(=S)N1CCN(Cc2ccc3c(c2)OCO3)CC1	82*	0	14	23
Cc1ccc(NCCN(C)C)c2c(=O)c3cc(O)ccc3sc12	·	·	·	66*
c1ccc(CN2CCN(Cc3c[nH]c4ccccc34)CC2)cc1	87*	8	18	6
CC(=NNc1nc2ccccc2o1)c1cc2ccccc2cn1	·	·	·	92*
CCn1c2ccccc2c2cc(NC(=O)c3ccccc3[N+](=O)[O-])ccc21	6	-23	5	16
COc1ccc([C@H]2CC(=O)C=C(c3cc(Br)ccc3OC)C2)cc1	4	0	29	-6
O=C(Nc1cccc(C(F)(F)F)c1)Oc1ccc(Cl)c2cccnc12	115*	·	·	9
COc1cccc(/C=N/NC(=O)c2c(C)nc3ccc(Cl)cn23)c1O	123*	21	22	84*
CC(=O)c1c(N)[nH]c(-c2ccccc2)nc1=S	2	-69	-69	16
COc1ccc(OC)c(C(=O)CSc2nc3ccccc3n2CC(=O)NC(C)(C)C)c1	-7	-19	-18	2
CC(C)(C)C(=O)Nc1ccc(C(=O)N/N=C/c2ccccc2OC(=O)c2ccccc2)cc1	87*	0	19	-28
Cc1ccc(/C(O)=C2\C(=O)C(=O)N(CCc3c[nH]c4ccccc34)C2c2cccnc2)cc1 (configuration not stated)	-9	12	-19	-6
COc1ccc(-c2cn3nc(SCC(=O)NCC4CCCO4)ccc3n2)cc1 (configuration not stated)	2	-61	-58	-86
O=C(CSc1nc2[nH]ncc2c(=O)n1-c1ccccc1)N1CCCCCC1	3	1	0	·
SMILES	Beta apoptosis	697 NFkB inh	Jurkat NFkB inh	Gli-Sufu block
O=C(CCCc1nc(-c2ccc(Cl)cc2)no1)NC1CCCC1	107*	-2	25	50
O=C(Nc1ccc(Cl)cc1)Nc1nc(-c2sccc2Br)cs1	52	-4	-10	2
O=C(CN1C(=O)c2ccccc2S1(=O)=O)NCCc1ccccc1	-3	7	11	-1
C=C(C)COc1ccc(-c2ncncc2-c2ccc(Br)cc2)c(O)c1	7	-3	8	0
CCCCNC(=O)c1ccc(CS(=O)(=O)c2cccc(C(F)(F)F)c2)o1	2	22	-6	1
Cc1ccc(NC2=CC(=O)C(=O)c3ccccc32)cc1	100*	-48	-48	12
COc1ccc(C2C(C#N)=C(C)NC3=C2C(=O)c2ccccc23)cc1 (configuration not stated)	13	-2	3	8

Bioassay records deposited in PubChem BioAssay by several laboratories.
